Screening data (PubChem BioAssay)
Cycloheximide cs = affects cycloheximide protein synthesis inhibition readout, counter-screen. cell reporter, cycloheximide protein synthesis inhibition counterscreen. 300,000 compounds, 12% hits. max response, %; in the data active means max response mostly above about 13%, no sharp cut-off; inactive means mostly below about 14%; further: read at 38.3 µM for the half of the compounds with a filed dose; 0% is about no effect
MARV entry inh = Marburg virus entry inhibition; Marburg virus pseudotyped entry inhibition, cell reporter; Potency, µM (doses to about 37.8 µM), without a hit: at the top dose activity change, negative = inhibition, hits mostly inhibitors; 300,000 compounds, 1.8% hits; AID 540276; calls by dose curve; tested in HEK293 cells; further: potency means the concentration at half of the fitted maximal effect; on the % scale 0 is the no-effect control and ±100 the full control effect
Shiga toxin inh = blocks Shiga toxin action in Vero cells | inhibition, % at 38.7 µM | AID 2315 | 290,000 compounds, 9.2% hits | Vero cells, Shiga toxin protein synthesis inhibition reporter; in the data active means inhibition mostly above about 28%, no sharp cut-off; inactive means mostly below about 43%; further: 0% is about no effect
Lassa entry inh = inhibitors of Lassa virus binding or cell entry; 300,000 compounds, 1.2% hits; AID 540256; Lassa virus pseudotype entry inhibition, cell reporter; Potency, µM (titrated, usually from 37.9 µM), without a hit: at the top dose activity change, negative = inhibition, usual class: inhibitors; calls by dose curve; tested in HEK293 cells; further: potency means the concentration at half of the fitted maximal effect; on the % scale 0 is the no-effect control and ±100 the full control effect; nearly all actives have a fitted effect of over 50% in size
* = called active by the depositor; [ ] = another dose, or the depositor's remark. The list is not random: actives were taken first. Their share in the collection is about 12%.

Results for COCCCn1c(=S)[nH]c2c(sc3ccccc32)c1=O ?
Cycloheximide cs: 28.9*; MARV entry inh: 13.4%[46.1 µM]; Shiga toxin inh: 16.3; Lassa entry inh: 25.5%

What do the screens show for `Cc1ccc(CNC(=O)CSc2ncccn2)cc1`?
Cycloheximide cs: 24.5*; MARV entry inh: 20.7%; Shiga toxin inh: 43.5*; Lassa entry inh: inconclusive

How did O=c1c(N2CCCCC2)coc2ccccc12 do in these assays?
Cycloheximide cs: 19.9*; MARV entry inh: 18.4%; Shiga toxin inh: 54.7; Lassa entry inh: inconclusive

What do the screens show for `CC(C)c1ccc(N2C(=O)N(Cc3ccccc3Cl)c3ccccc3S2(=O)=O)cc1`?
Lassa entry inh: -18.5%[46.1 µM]

Results for COc1cccc(C2CC(c3cccc(NS(C)(=O)=O)c3)=NN2C(=O)c2ccccc2)c1OC (centres undefined) ?
Cycloheximide cs: -2.1; MARV entry inh: inconclusive; Shiga toxin inh: -11.9; Lassa entry inh: 14.1µM*

Results for COc1cccc(Cn2c(CNC(=O)Cc3cccc(C)c3)nc3cccnc32)c1 ?
Lassa entry inh: -17.7%[46.1 µM]

Results for CN(C)S(=O)(=O)c1cccc(NC(=O)COC(=O)c2cccn2C)c1 ?
Cycloheximide cs: 23.5; Shiga toxin inh: 13.8

How did NNC(=O)CSCc1ccc(Cl)cc1Cl do in these assays?
Cycloheximide cs: -1.4; MARV entry inh: 3.1%[46.1 µM]; Shiga toxin inh: -5.0; Lassa entry inh: -4.5%

How did Cc1[nH]c2ccccc2c1/C=C/C(=O)c1ccccc1 do in these assays?
Cycloheximide cs: 24.9*; MARV entry inh: -32.4%; Shiga toxin inh: 86.5*; Lassa entry inh: inconclusive

How did Cc1ccc(C)c(S(=O)(=O)NCCc2csc(-c3ccc(Cl)cc3)n2)c1 do in these assays?
Lassa entry inh: -11.5%[46.1 µM]

What do the screens show for `CCC(C)(C)n1nnnc1C(c1cccc(C#N)c1)N1CCN(c2cc(C)ccc2C)CC1` (centres undefined)?
Cycloheximide cs: -4.0; MARV entry inh: 2.91µM*; Shiga toxin inh: 22.1; Lassa entry inh: inconclusive

Results for COC(=O)c1c(C)[nH]c(C(=O)CSc2ccc(Cl)cc2)c1C ?
Cycloheximide cs: 30.3*; MARV entry inh: inconclusive; Shiga toxin inh: 42.0; Lassa entry inh: inconclusive

What do the screens show for `Cc1c(Cl)cccc1-c1ccc(/C=N/n2cnnc2)o1`?
Cycloheximide cs: -3.2; MARV entry inh: 4.8%; Shiga toxin inh: -15.5; Lassa entry inh: 0.5%

Results for O=C(N/N=C/c1ccc(OC(=O)c2cccs2)cc1)c1ccccn1 ?
Cycloheximide cs: 44.9*; MARV entry inh: -13.8%; Shiga toxin inh: 53.1*; Lassa entry inh: inconclusive

Results for CN(C)c1ccnc(Nc2ccccc2)c1C#N ?
Cycloheximide cs: -1.1; MARV entry inh: 0.9%[46.1 µM]; Shiga toxin inh: -6.1; Lassa entry inh: 29.4%[46.1 µM]

How did COc1ccc(-c2noc(CSc3nc4ccccc4[nH]3)n2)cc1OC do in these assays?
MARV entry inh: -34.9%[46.1 µM]; Lassa entry inh: -17.3%[46.1 µM]

What do the screens show for `CC(C)=CCc1c2c(c3occ(-c4ccc(O)cc4)c(=O)c3c1O)C=CC(C)(C)O2`?
Cycloheximide cs: -0.8; Shiga toxin inh: -6.4

Results for CCOC(=O)c1sc(Nc2nc(C)cc(C)n2)nc1C ?
Cycloheximide cs: 2.2; Shiga toxin inh: -2.7

Results for O=C(NC(=S)Nc1c(F)cc(F)cc1Br)c1ccc2c(c1)OCCO2 ?
Cycloheximide cs: 27.9*; Shiga toxin inh: 83.8*

How did O=C(CN1CCN(C(=O)C2CCCO2)CC1)Nc1ccc(Cl)c(Cl)c1 (centres undefined) do in these assays?
Cycloheximide cs: -2.4; Shiga toxin inh: -12.1

How did CCc1ccc(NC(=O)c2sc3nc4n(c(=O)c3c2C)CCC4)cc1 do in these assays?
Cycloheximide cs: 29.5*; Shiga toxin inh: 36.3*

What do the screens show for `CN1C(=O)/C(=C\c2cc(N=Nc3ccccc3)ccc2O)SC1=S`?
Cycloheximide cs: 1.4; MARV entry inh: 1.3%; Shiga toxin inh: -6.1; Lassa entry inh: -1.1%

Results for COc1cccc([C@H]2C(C(=O)c3sc(C)nc3C)=C(O)C(=O)N2CCN2CCOCC2)c1OC ?
MARV entry inh: 9.8%

What do the screens show for `Cn1cc([N+](=O)[O-])c(C(=O)Nc2ccc3c(C(F)(F)F)cc(=O)oc3c2)n1`?
Cycloheximide cs: 14.9*; Shiga toxin inh: 12.3

Results for O=C(Nc1ccccc1)c1ccc2ccccc2n1 ?
Cycloheximide cs: 49.3*; Shiga toxin inh: 93.6*

What do the screens show for `Nc1nc(SCC(=O)Nc2ccc(OCc3ccccc3)cc2)n[nH]1`?
Cycloheximide cs: 27.9*; Shiga toxin inh: 57.5*

How did COc1ccccc1/C=C(/NC(=O)c1ccccc1)C(=O)NCCN1CCOCC1 do in these assays?
Cycloheximide cs: 0.9; MARV entry inh: -0.5%[46.1 µM]; Shiga toxin inh: 3.0; Lassa entry inh: 8.6%[46.1 µM]

How did CCOc1ccc(C=C2SC(=O)N(CCN)C2=O)cc1 do in these assays?
Cycloheximide cs: -18.1; Shiga toxin inh: -17.3
